SMILES strings stand for the structures. Inconclusive results are not listed. Activity calls are given as the source filed them. The calls were made as follows, unless noted: active = hit-call score of the fitted dose curve at least 0.9, where 1 is the maximum; inactive = score below 0.9.

The AC50 is the concentration giving half of the maximal activity seen.

In assay [1] the target is human Retinoid X Receptor beta (RXRb), RXRB (gene 6257) (UniProt P28702). The assay is described as follows: ATG_RXRb_TRANS: Attagene TRANS-FACTORIAL HepG2 Assay for human Retinoid X Receptor beta (RXRb) (AID 2283013; active = hit-call score of the fitted dose curve at least 0.9, where 1 is the maximum). In short, it runs like this: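 Read-out: reporter mRNA induction via RT-PCR plus capillary electrophoresis fluorescence, analysed as signal increase relative to DMSO. Cells were human HepG2, transiently transfected with GAL4-UAS reporter constructs and chimeric receptor-Gal4 fusions, dosed for 24 h.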
Chain of human Retinoid X Receptor beta (RXRb), RXRB (gene 6257) (P28702 whole entry, looked up, the tested form may be a part): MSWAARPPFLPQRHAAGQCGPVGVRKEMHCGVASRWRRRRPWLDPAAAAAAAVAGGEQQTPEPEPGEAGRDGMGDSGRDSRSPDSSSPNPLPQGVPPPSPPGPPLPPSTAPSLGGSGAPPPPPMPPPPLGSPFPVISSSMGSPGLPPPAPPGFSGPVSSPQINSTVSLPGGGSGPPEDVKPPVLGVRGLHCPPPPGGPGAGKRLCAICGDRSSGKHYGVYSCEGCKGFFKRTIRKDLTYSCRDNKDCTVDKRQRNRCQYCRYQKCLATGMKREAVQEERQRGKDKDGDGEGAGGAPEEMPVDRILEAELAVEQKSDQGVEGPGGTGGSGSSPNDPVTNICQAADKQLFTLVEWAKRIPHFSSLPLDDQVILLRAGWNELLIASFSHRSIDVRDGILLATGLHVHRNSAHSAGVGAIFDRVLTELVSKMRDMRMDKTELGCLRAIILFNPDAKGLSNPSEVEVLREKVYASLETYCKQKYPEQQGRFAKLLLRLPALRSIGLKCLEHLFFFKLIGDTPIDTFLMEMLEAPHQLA

Assay [2] has as its target human Thyroid Receptor alpha (THRa1), THRA (gene 7067) (UniProt P10827). The assay is described as follows: ATG_THRa1_TRANS: Attagene TRANS-FACTORIAL HepG2 Assay for human Thyroid Receptor alpha (THRa1) (AID 2283014; active = hit-call score of the fitted dose curve at least 0.9, where 1 is the maximum). Summed up: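 HepG2 cells transiently transfected with multiplexed GAL4-UAS reporter units for exogenous chimeric THRa1-Gal4; reporter mRNA measured 24 h after dosing by RT-PCR, 6-FAM labelling, HpaI digestion and capillary electrophoresis. Gain-of-signal fitted versus DMSO baseline.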

Read-out in assay [3]: Interleukin-1 alpha (IL1a), IL1A (gene 3552)
As to the kind of experiment: BSK_BE3C_IL1a: BioMAP Diversity Plus: BE3C Assay for Interleukin-1 alpha (IL1a) Biomarker Activity (AID 2283016). The following applies: primary human bronchial epithelial cells; actives raise or lower the signal. Summed up: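 ELISA read-out of IL-1a from human lung bronchial epithelial primary cells, 24 h post-dose. Gain or loss of signal fitted relative to DMSO negative control.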

Read-out in assay [4]: Monocyte Chemoattractant Protein-1 (MCP1), CCL2 (gene 6347)
As to the kind of experiment: BSK_3C_MCP1: BioMAP Diversity Plus: 3C Assay for Monocyte Chemoattractant Protein-1 (MCP1) Biomarker Activity (AID 2283017). The following applies: primary human endothelial cells (HUVEC); actives raise or lower the signal. Summed up:
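Primary human umbilical vein endothelial cells (3C system) were exposed to test chemical for 24 h, after which MCP-1 was quantified by ELISA. Activity was fitted bidirectionally against DMSO as negative control and baseline.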

Read-out in assay [5]: Monocyte Chemoattractant Protein-1 (MCP1), CCL2 (gene 6347)
The assay is described as follows: BSK_4H_MCP1: BioMAP Diversity Plus: 4H Assay for Monocyte Chemoattractant Protein-1 (MCP1) Biomarker Activity (AID 2283018). The conditions noted are these: primary human endothelial cells (HUVEC); actives raise or lower the signal. In short, it runs like this: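 HUVEC primary cells, 24 h post-dose, MCP-1 by ELISA. Gain or loss of signal fitted bidirectionally vs DMSO baseline. Cytotoxicity: SRB stain (0.1% after 10% TCA fixation), read 560 nm, parallel cultures.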

Read-out in assay [6]: Human Leukocyte Antigen - DR isotype (HLADR), HLA-DRA (gene 3122)
As to the kind of experiment: BSK_3C_HLADR: BioMAP Diversity Plus: 3C Assay for Human Leukocyte Antigen - DR isotype (HLADR) Biomarker Activity (AID 2283019).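 As to outcome: ELISA of cell-surface HLA-DR on HUVEC 24 h after dosing.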 The conditions noted are these: primary human endothelial cells (HUVEC); actives raise or lower the signal. Summed up:
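Primary human umbilical vein endothelial cells (3C system) were dosed with compound and cell-surface HLA-DR was quantified by ELISA at 24 h. Activity was fitted bidirectionally against DMSO as negative control and baseline.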

Read-out in assay [7]: Interleukin-8 (IL8), CXCL8 (gene 3576)
The assay is described as follows: BSK_3C_IL8: BioMAP Diversity Plus: 3C Assay for Interleukin-8 (IL8) Biomarker Activity (AID 2283020). The following applies: primary human endothelial cells (HUVEC); actives raise or lower the signal. In short, it runs like this: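 HUVEC, 3C stimulation; 24 h compound exposure; IL-8 read by ELISA; gain or loss of signal fitted relative to DMSO control.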

Read-out in assay [8]: Monokine induced gamma interferon (MIG), CXCL9 (gene 4283)
As to the kind of experiment: BSK_3C_MIG: BioMAP Diversity Plus: 3C Assay for Monokine induced gamma interferon (MIG) Biomarker Activity (AID 2283021). The following applies: primary human endothelial cells (HUVEC); actives raise or lower the signal. Summed up:
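HUVEC, 3C system; 24 h chemical exposure; MIG by ELISA; bidirectional fit vs DMSO baseline.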

Read-out in assay [9]: E-selectin (Homo sapiens) (UniProt P16581)
The assay is described as follows: BSK_3C_Eselectin: BioMAP Diversity Plus: 3C Assay for Eselectin Biomarker Activity (AID 2283015).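 Also: cell surface E-selectin protein quantified by ELISA 24 h after dosing.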 The following applies: primary human endothelial cells (HUVEC); actives raise or lower the signal. Summed up:
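Primary human umbilical vein endothelial cells (3C system) were dosed with chemical and cell-surface E-selectin measured by ELISA 24 h later. Bidirectional curve fitting used DMSO as negative control and baseline.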

In assay [10] the target is human Vitamin D Receptor (VDR), VDR (gene 7421) (UniProt P11473). As to the kind of experiment: ATG_VDR_TRANS: Attagene TRANS-FACTORIAL HepG2 Assay for human Vitamin D Receptor (VDR) (AID 2283022; active = hit-call score of the fitted dose curve at least 0.9, where 1 is the maximum). Summed up:
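HepG2 cells were transiently transfected with multiple GAL4-UAS reporter units, so signal reflects exogenous chimeric receptor-Gal4 activity. After 24 h compound exposure, reporter mRNA was measured by RT-PCR, fluorescent labelling and capillary electrophoresis, fitted for gain of signal versus DMSO.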

Chain of human Vitamin D Receptor (VDR), VDR (gene 7421) (P11473 whole entry, looked up, the tested form may be a part): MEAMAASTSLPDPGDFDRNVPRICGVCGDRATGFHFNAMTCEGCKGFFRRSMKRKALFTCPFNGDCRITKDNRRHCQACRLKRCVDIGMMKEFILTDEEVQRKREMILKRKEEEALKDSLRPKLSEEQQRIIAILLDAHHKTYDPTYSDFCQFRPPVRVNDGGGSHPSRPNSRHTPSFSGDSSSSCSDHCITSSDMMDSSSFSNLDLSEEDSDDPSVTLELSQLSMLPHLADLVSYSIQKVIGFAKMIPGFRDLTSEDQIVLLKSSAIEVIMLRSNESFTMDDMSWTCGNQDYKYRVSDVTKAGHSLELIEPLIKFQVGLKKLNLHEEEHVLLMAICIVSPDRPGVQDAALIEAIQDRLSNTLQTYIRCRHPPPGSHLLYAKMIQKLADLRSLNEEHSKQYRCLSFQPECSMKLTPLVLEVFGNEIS
Chain of E-selectin (Homo sapiens) (P16581 whole entry, looked up): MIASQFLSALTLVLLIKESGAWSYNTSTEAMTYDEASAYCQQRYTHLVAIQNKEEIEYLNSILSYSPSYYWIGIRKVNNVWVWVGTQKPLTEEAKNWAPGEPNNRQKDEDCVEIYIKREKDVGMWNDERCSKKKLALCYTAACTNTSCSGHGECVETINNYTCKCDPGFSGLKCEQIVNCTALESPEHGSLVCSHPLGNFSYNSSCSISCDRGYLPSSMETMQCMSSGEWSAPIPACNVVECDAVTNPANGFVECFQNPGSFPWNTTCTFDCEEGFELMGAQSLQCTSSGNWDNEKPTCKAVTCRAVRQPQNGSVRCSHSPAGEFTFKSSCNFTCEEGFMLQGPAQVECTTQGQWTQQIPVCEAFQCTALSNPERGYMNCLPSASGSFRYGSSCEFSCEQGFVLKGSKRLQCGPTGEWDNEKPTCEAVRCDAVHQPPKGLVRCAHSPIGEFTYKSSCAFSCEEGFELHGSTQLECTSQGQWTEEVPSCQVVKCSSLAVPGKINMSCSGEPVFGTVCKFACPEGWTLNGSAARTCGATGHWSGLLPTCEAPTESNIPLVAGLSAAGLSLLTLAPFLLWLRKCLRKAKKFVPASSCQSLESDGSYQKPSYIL
Chain of human Thyroid Receptor alpha (THRa1), THRA (gene 7067) (P10827 whole entry, looked up, the tested form may be a part): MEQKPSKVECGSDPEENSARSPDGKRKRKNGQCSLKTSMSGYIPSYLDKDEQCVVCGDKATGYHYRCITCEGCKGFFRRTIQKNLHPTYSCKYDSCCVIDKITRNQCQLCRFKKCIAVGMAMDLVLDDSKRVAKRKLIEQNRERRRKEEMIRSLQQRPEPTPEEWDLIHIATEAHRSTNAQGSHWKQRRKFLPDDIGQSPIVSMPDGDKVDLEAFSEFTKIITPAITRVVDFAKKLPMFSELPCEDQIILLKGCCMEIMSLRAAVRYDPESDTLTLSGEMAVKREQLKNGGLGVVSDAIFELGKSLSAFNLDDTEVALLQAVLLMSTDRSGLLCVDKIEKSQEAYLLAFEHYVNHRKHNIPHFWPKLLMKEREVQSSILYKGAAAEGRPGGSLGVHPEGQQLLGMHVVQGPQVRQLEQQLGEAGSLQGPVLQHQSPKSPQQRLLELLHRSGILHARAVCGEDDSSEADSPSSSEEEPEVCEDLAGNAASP

Turning to `O=C(NS(=O)(=O)/C=C/c1ccccc1)c1ccc(F)cc1Cl`, the result in [1], in assay [2], in assay [3], in assay [4], in assay [5] and in assay [6] was inactive. Besides, the outcome in assay [7] and in assay [8] was inactive.

As to `COCCOCCOCCOC`, the molecule was called inactive in [1], in assay [2], in assay [3], in [4], in assay [5] and in assay [6]. The result in [7] and in assay [8] was inactive.

Turning to `COC(=O)c1c(Cl)c(Cl)c(C(=O)OC)c(Cl)c1Cl`, the AC50 in assay [1] is 30.8 µM (active). For the same molecule, the result in [9], in [3], in [4], in assay [5], in assay [6] and in assay [7] was inactive. The result in assay [8] was inactive.

`CN(C)c1ccc(N=NS(=O)(=O)O)cc1`: the call in assay [1], in [2], in [3], in assay [4], in assay [5] and in assay [6] was inactive. The result in [7], in assay [8] and in assay [10] was inactive.

`Cc1[nH]cnc1C[C@H]1CCc2c(C)c3ccccc3n2C1=O`: the outcome in assay [1], in assay [2], in assay [3], in assay [8] and in assay [10] was inactive. In addition, the AC50 was 27.5 µM (active) in assay [4], 22.9 µM (active) in assay [5], 29.4 µM (active) in [6] and 22.4 µM (active) in assay [7].

Consider `O=C(OC[C@H]1O[C@@H](OC(=O)c2cc(O)c(O)c(OC(=O)c3cc(O)c(O)c(O)c3)c2)[C@H](OC(=O)c2cc(O)c(O)c(OC(=O)c3cc(O)c(O)c(O)c3)c2)[C@@H](OC(=O)c2cc(O)c(O)c(OC(=O)c3cc(O)c(O)c(O)c3)c2)[C@@H]1OC(=O)c1cc(O)c(O)c(OC(=O)c2cc(O)c(O)c(O)c2)c1)c1cc(O)c(O)c(OC(=O)c2cc(O)c(O)c(O)c2)c1`, for which the molecule was called inactive in assay [1], in assay [2], in [9], in [7] and in assay [8]. Besides, the AC50 in assay [3] was 7.85 µM (active); in assay [4], 9.09 µM (active); in assay [5], 6.1 µM (active); in assay [6] it was 9.13 µM (active).

As to `CCCCC(CC)COC(=O)c1ccc(C(=O)OCC(CC)CCCC)cc1` (stereo not drawn), the AC50 in [1] is 49.7 µM (active). Moreover, the result in assay [2], in [9], in assay [3], in assay [4], in [5] and in [6] was inactive. Moreover, the result in assay [7] and in assay [8] was inactive.

Take `COC(=O)c1ccccc1O`: the AC50 in [1] is 2.1 µM (active). The outcome in assay [9], in [3], in assay [4], in [5], in [6] and in assay [7] was inactive. Besides, the outcome in [8] was inactive.

As for `CC(C)CC(C)(O)C#CC(C)(O)CC(C)C` (stereo not drawn), the result in assay [1], in [2], in assay [9], in assay [3], in assay [4] and in assay [5] was inactive. Moreover, the result in assay [6], in [7] and in [8] was inactive.

Regarding `C[C@](N)(Cc1ccc(O)c(O)c1)C(=O)O`, the molecule was called inactive in [1], in [2], in assay [9], in assay [3], in assay [4] and in [5]. For the same molecule, the result in assay [6], in assay [7], in [8] and in [10] was inactive.

Regarding `CC(C)CCO`, the molecule was called inactive in assay [1], in assay [2], in [3], in assay [4], in assay [5] and in assay [6]. The outcome in assay [7], in [8] and in assay [10] was inactive.

For the molecule `CC[C@H]1OC(=O)[C@H](C)[C@@H](O[C@H]2C[C@@](C)(OC)[C@@H](O)[C@H](C)O2)[C@H](C)[C@@H](O[C@@H]2O[C@H](C)C[C@H](N(C)C)[C@H]2O)[C@](C)(O)C[C@@H](C)C(=O)[C@H](C)[C@@H](O)[C@]1(C)O`, the molecule was called inactive in assay [1], in [2], in [9], in assay [3], in assay [4] and in [5]. The result in [6], in [7], in [8] and in assay [10] was inactive.

Regarding `O=P(OC(CCl)CCl)(OC(CCl)CCl)OC(CCl)CCl`, the AC50 in assay [1] was 26 µM (active). Moreover, the result in [2], in [9], in [3], in [4], in assay [5] and in [6] was inactive. The outcome in [7] and in assay [8] was inactive.

With `O=C(O)c1cc(N=Nc2ccc(S(=O)(=O)Nc3ccccn3)cc2)ccc1O`, the result in assay [1], in [9], in assay [3], in assay [4], in assay [5] and in assay [6] was inactive. Further, the outcome in assay [7] and in assay [8] was inactive.

In the case of `CCNc1ccccc1`, the molecule was classed as inactive in [1], in [2], in [9], in [3], in assay [4] and in [5]. The result in [6], in [7], in [8] and in assay [10] was inactive.

Consider `CNS(=O)(=O)c1cc(C(=O)N2CCC(CCN3C4CCC3CC(n3c(C)nc5ccccc53)C4)(c3cccc(F)c3)CC2)c(Cl)cc1F` (stereo not drawn), for which the call in [1], in assay [2], in assay [3], in assay [5] and in [8] was inactive. Also, the AC50 in assay [4] is 33.7 µM (active); in [6], 28.9 µM (active); in [7] it was 29.4 µM (active).

On to `Cn1cnc([N+](=O)[O-])c1Sc1ncnc2nc[nH]c12`, for which the outcome in [1], in assay [3], in [4], in assay [5], in assay [6] and in assay [7] was inactive. In assay [8], the result was inactive. Further, the AC50 in [2] is 27.2 µM (active).

As for `Cn1c(=O)cc(Oc2ccc(F)cc2F)c2cnc(NCC(C)(C)O)nc21`, the molecule was classed as inactive in [1], in [2], in assay [3], in assay [5], in assay [8] and in [10]. Besides, the results for the AC50 in assay [4], in assay [6] and in assay [7] were 3.14 µM (active), 3.11 µM (active) and 1.91 µM (active), respectively.

Regarding `O=C(O)CCN(C1(C(=O)NO)CCCC1)S(=O)(=O)c1ccc(Oc2ccc(F)cc2)cc1`, the result in [1], in assay [2], in assay [9], in assay [3], in assay [4] and in assay [5] was inactive. In addition, the outcome in assay [6], in assay [7], in assay [8] and in assay [10] was inactive.

Consider `CC(C)(O)c1coc(S(=O)(=O)NC(=O)Nc2c3c(cc4c2CCC4)CCC3)c1`, for which the outcome in [1], in assay [2], in assay [9], in assay [3], in assay [4] and in [5] was inactive. The result in assay [6], in assay [7], in assay [8] and in [10] was inactive.

(Values after PubChem BioAssay (EPA / NIEHS).)
